High-throughput results deposited in PubChem by The Scripps Research Institute Molecular Screening Center.
Shown are actives, neighbours in structure and some others; about 2.6% of the full set was active somewhere.
KLF5 inh = KLF5 expression inhibitors, primary screen, DLD-1 cells, luminescence; hit rate 0.23% among 290,000; DLD-1 KLF5 promoter-luciferase reporter; inhibition, % at 5 µM;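 active = inhibition above a per-plate limit of that plate's mean compound inhibition plus 3 SD, cut at about 60% in these data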;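 note: higher means less KLF5 promoter-driven luciferase light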
BaF3 parental = parental Ba/F3 cell viability inhibition, counter-screen for JAK2V617F inhibitor project, murine pro-B, CellTiter-Glo luminescence. CellTiter-Glo ATP luminescence. inhibition, % at 5.6 µM. AID 1486, 2009. hit rate 1.1% among 220,000;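 active = inhibition above a per-campaign cutoff, the mean inhibition of all tested compounds plus 3 SD, cut at about 27% in these data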
FID counter = compounds displacing fluorescent DNA intercalator, primary screen, artefact control for HCV NS3 helicase inhibitor project, biochemical, FID fluorescence | hit rate 0.17% among 290,000 | AID 1845, 2009 | inhibition, % at 7.9 µM | DNA fluorescent intercalator displacement; in the data active = inhibition above about 37%;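 note: higher means more ethidium bromide displaced from hairpin DNA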
Ba/F3 V617F tox = reduced viability of JAK2V617F-dependent Ba/F3 cells, primary screen, JAK2V617F inhibitor project, cell-based, Ba/F3 EpoR-JAK2V617F, luminescence | ATP luminescence | inhibition, % at 5.6 µM | hit rate 1.1% among 220,000 | AID 1446, 2008;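 active = inhibition above the campaign mean plus 3 SD over all tested compounds, cut at about 24% in these data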;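 note: cytokine-independent growth of Ba/F3 cells driven by EpoR plus mutant JAK2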
IEC-6 tox-1 = cytotoxicity in IEC-6 intestinal epithelial cells, primary screen, cytotoxicity control for KLF5 inhibitor project, cell-based, luminescence. IEC-6 cytotoxicity, luminescence viability. inhibition, % at 5 µM. hit rate 0.78% among 290,000. AID 1825, 2009
GPR7 antagonist = GPR7 receptor antagonists, primary screen, cell-based, fluorescence, single concentration; Neuropeptides B/W receptor type 1 (Homo sapiens), P48145; GPR7-expressing cells, fluorescence antagonist assay; inhibition, % at 4.4 µM; hit rate 1.1% among 290,000; AID 1861, 2009; in the data active = inhibition above about 16%, passing the limit was not always enough;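 note: cells stimulated with the agonist NPW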
Target sequence (P48145 whole entry, looked up): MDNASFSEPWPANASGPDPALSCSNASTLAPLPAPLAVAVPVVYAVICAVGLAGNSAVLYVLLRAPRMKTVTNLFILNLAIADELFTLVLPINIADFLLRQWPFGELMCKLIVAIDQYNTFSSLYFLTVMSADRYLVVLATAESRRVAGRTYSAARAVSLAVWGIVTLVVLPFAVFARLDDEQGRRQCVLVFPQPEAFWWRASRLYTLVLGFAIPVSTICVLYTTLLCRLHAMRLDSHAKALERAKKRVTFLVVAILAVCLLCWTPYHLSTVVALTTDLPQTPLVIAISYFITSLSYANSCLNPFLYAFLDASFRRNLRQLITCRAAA
KLF5 inh confirm = KLF5 expression inhibitors, confirmation, DLD-1 cells, luminescence; DLD-1 KLF5 promoter firefly luciferase reporter; shares compounds with KLF5 inh; inhibition, % at 4 µM; hit rate 79% among 610;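 active = inhibition above a set limit taken from the earlier primary screen, cut at about 63% in these data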
IEC-6 tox-2 = cytotoxicity in rat IEC-6 cells, cytotoxicity control for KLF5 inhibitor project, cell-based, luminescence, triplicate. inhibition, % at 4 µM. AID 1905, 2009. IEC-6 rat intestinal cells, viability luminescence. hit rate 56% among 610. shares compounds with KLF5 inh; in the data active = inhibition above about 23%;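 note: cells exposed to compounds for 48 hours before viability read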
IEC-6 tox confirm = cytotoxic compounds in IEC-6 epithelial cells, confirmation, cytotoxicity control, cell-based, luminescence; shares compounds with IEC-6 tox-1; IEC-6 rat intestinal epithelial viability; inhibition, % at 5 µM; hit rate 63% among 1,900; AID 1907, 2009
Large screens that a line does not name were inactive (follow-up assays come after a bar, where shown). Cut-off read from the data, not from the text of the source, unless noted: active = inhibition above about 22%; inactive = the rest.

S=C(Nc1ccccc1)N1CCN(C(=S)Nc2ccccc2)CC1	none
FC(F)(F)c1nc2ccccc2n2c(-c3ccc(Cl)cc3)nnc12	none
CCCC(=O)NC(c1ccc(Cl)cc1)c1ccc2cccnc2c1O (configuration not stated)	KLF5 inh 78, IEC-6 tox-1 40 (no result: BaF3 parental, Ba/F3 V617F tox) | KLF5 inh confirm 82 | IEC-6 tox-2 77 | IEC-6 tox confirm 67
CCOc1ccc2c(c1)C(C)=CC(C)(C)N2S(=O)(=O)c1ccc(NC(C)=O)cc1	KLF5 inh 73, IEC-6 tox-1 92 (no result: BaF3 parental, Ba/F3 V617F tox) | KLF5 inh confirm 89 | IEC-6 tox-2 71 | IEC-6 tox confirm 72
COc1ccc2nc(SCC(=O)NC3CCCC3)c(C)cc2c1	KLF5 inh 71, IEC-6 tox-1 45 (no result: BaF3 parental, Ba/F3 V617F tox) | KLF5 inh confirm 85 | IEC-6 tox-2 inactive | IEC-6 tox confirm 27
COc1cc2c(c(OC)c1OC)-c1ccc(OC)c(=O)cc1C(NC(C)=O)CC2 (configuration not stated)	KLF5 inh 71, IEC-6 tox-1 94 (no result: BaF3 parental, Ba/F3 V617F tox) | KLF5 inh confirm 88 | IEC-6 tox-2 82 | IEC-6 tox confirm 80
CCOc1ccc(NC(=O)c2cc(OC)nc3ccccc23)cc1	KLF5 inh 66, IEC-6 tox-1 88 (no result: BaF3 parental, Ba/F3 V617F tox) | KLF5 inh confirm 82 | IEC-6 tox-2 63 | IEC-6 tox confirm 53
CCCCC(=O)NC(c1ccc(Cl)cc1)c1ccc2cccnc2c1O (configuration not stated)	KLF5 inh 84, IEC-6 tox-1 57 (no result: BaF3 parental, Ba/F3 V617F tox) | KLF5 inh confirm 88 | IEC-6 tox-2 66 | IEC-6 tox confirm 68
CCN1/C(=C/c2sc(-c3ccccc3C)c[n+]2C)Sc2ccccc21	KLF5 inh 63, BaF3 parental 80, Ba/F3 V617F tox 100, IEC-6 tox-1 34, GPR7 antagonist 47 | KLF5 inh confirm inactive | IEC-6 tox-2 inactive | IEC-6 tox confirm 39
COc1ccc(OCC(O)CN2CCNCC2)cc1 (configuration not stated)	none (no result: BaF3 parental, Ba/F3 V617F tox)
CN1/C(=C\C(=O)C(F)F)C(C)(C)c2ccccc21	none
O=C(Nc1ccc(S(=O)(=O)N2CCCC2)cc1)c1ccc(CN2CCOCC2)cc1	none
CSc1nc(N(C)NC(=O)c2ccc(Cl)cc2)c2ccccc2n1	KLF5 inh 65, BaF3 parental 78, Ba/F3 V617F tox 80, IEC-6 tox-1 80 | KLF5 inh confirm 75 | IEC-6 tox-2 64 | IEC-6 tox confirm 63
CSc1nc(N(C)NC(=O)c2ccccc2)c2ccccc2n1	KLF5 inh 76, BaF3 parental 69, Ba/F3 V617F tox 69, IEC-6 tox-1 78 | KLF5 inh confirm 75 | IEC-6 tox-2 65 | IEC-6 tox confirm 55
Cc1ccc(/C=N/NC(=O)c2c(-c3ccccc3)noc2C)c(O)c1	KLF5 inh 66, IEC-6 tox-1 26 (no result: BaF3 parental, Ba/F3 V617F tox) | KLF5 inh confirm 63 | IEC-6 tox-2 23 | IEC-6 tox confirm inactive
COc1ccc(C(=O)c2cc([N+](=O)[O-])ccc2N2CCOCC2)cc1	KLF5 inh 77, BaF3 parental 94, Ba/F3 V617F tox 92, IEC-6 tox-1 85 | KLF5 inh confirm 83 | IEC-6 tox-2 66 | IEC-6 tox confirm 64
Nc1nnn(CC(=O)N/N=C/c2cccc3ccccc23)n1	none
CCOc1ccccc1C(=O)N1CCN(c2cccc(Cl)c2)CC1	KLF5 inh 85, BaF3 parental 85, Ba/F3 V617F tox 89, IEC-6 tox-1 92, GPR7 antagonist 21 | KLF5 inh confirm 109 | IEC-6 tox-2 75 | IEC-6 tox confirm 67
